Measurements reported in PubChem BioAssay (NCATS).
Records with an inconclusive call do not appear. Where a call stands in place of a potency, no number is given. The source made the active and inactive calls. Unless noted, calls follow the shape of the dose curve; as a rule, active = well fitted curve in the direction sought with a large enough effect; inconclusive = small, poorly fitted or top-dose-only effect, or another doubt; inactive = no such curve, though single readings can be large; an effect the other way counts as inactive or inconclusive.

Experiments:
[1] = biological target: Protein phosphatase 1D (Homo sapiens) (UniProt O15297); test: RapidFire Mass Spectrometry qHTS Assay for Modulators of WT P53-Induced Phosphatase 1 (WIP1) (AID 1347424); also: series mostly up to about 63 µM
Outline: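 RapidFire MS readout of dephosphorylated VEPPL-S-QETFS product, with 1 uM isotope-labelled peptide standard. Reaction: 10 nM WIP1, 2 uM phosphopeptide substrate, 5 min, room temperature, after 1 h compound preincubation; stopped with 0.5% formic acid.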

[2] = biological target: Protein phosphatase 1D (Homo sapiens) (UniProt O15297); test: Rhodamine-PBP qHTS Assay for Modulators of WT P53-Induced Phosphatase 1 (WIP1) (AID 1347425)
Outline: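 Read-out: Rhodamine-PBP fluorescence (ex 525/em 598 nm) for released Pi, read each minute for 11 min after adding 10 uM VEPPL-pS-QETFS; signal taken as f1 minus pre-substrate f0. Enzyme 5 nM WIP1 with 1 hr room-temperature compound preincubation.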

[3] = Validation qHTS assay for inhibitors of Activation Induced Cytidine Deaminase (AID): UDG Counterscreen signal (AID 1347427)
Outline: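 Fluorescence at 560 nm excitation, 665 nm emission reports UDG signal after 250 mM NaOH (2x) addition and 30 min. Enzymes (AID 1 uM, UDG 2 U/mL, at 4/3x) preincubated 10 min with compound, then 4 h with 4x 250 nM DJC20/DJC23 substrate at room temperature.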

[4] = biological target: Single-stranded DNA cytosine deaminase (Homo sapiens) (UniProt Q9GZX7); test: Validation qHTS assay for inhibitors of Activation Induced Cytidine Deaminase (AID): AID signal (AID 1347429)
Outline: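 Compounds (final up to 114 uM) preincubated with AID plus UDG; 250 nM DJC20/DJC23 substrate mix (4x stock) added, 4 hr at room temperature, then NaOH, 30 min. Read 1 fluorescence at 540 nm excitation, 590 nm emission.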

[5] = Primary qHTS for inhibitors of La Crosse Virus (LACV) - induced cell death in SH-SY5Y cells (AID 1508616);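 also: top concentration of the series differs between compounds; higher means more rescue of cells from virus-induced death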
Outline: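 Rescue of virus-induced death was read as ATPLite luminescence after 6 days at 37C, scaled between DMSO wells with LACV and without virus. Cells were SH-SY5Y, 6000/well, infected at 0.01 MOI after compound addition.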

[6] = biological target: Calcium and integrin-binding protein 1 (Homo sapiens) (UniProt Q99828); test: Validation qHTS for Identification of Calcium Integrin Binding protein 1 (CIB1) Competitor (AID 1508618)
Outline: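 CIB1-GST (1 uM final) in 5 mM HEPES pH 7.4, 125 mM NaCl, 5 mM CaCl2, 0.01% Tween20 was preincubated 15 min at room temperature with compound (up to 114 uM), then FITC-alphaIIb peptide (100 nM) added for 15 min; fluorescence polarization read.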

[7] = biological target: Calcium and integrin-binding protein 1 (Homo sapiens) (UniProt Q99828); test: Primary qHTS for Identification of Calcium Integrin Binding Protein 1 (CIB1) Competitor (AID 1508620);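 also: GST tagged CIB1 binding a fluorescein labelled alphaIIb integrin peptide tracer; top concentration of the series differs between compounds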
Outline: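 Fluorescence polarization competition: GST-tagged CIB1 (1 uM final) preincubated with compound 15 min at room temperature, then FITC-labelled alphaIIb peptide (100 nM final) added. After 15 min at room temperature, polarization read at Ex 480/Em 540.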

[8] = Primary qHTS for small molecule stabilizers of the endoplasmic reticulum resident proteome: Secreted ER Calcium Modulated Protein (SERCaMP) assay (AID 1508630)
Outline: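 The SH-SY5Y reporter protocol was run at 3 concentrations up to 38.3 uM (primary) or 11 concentrations (follow-up): 16 h compound, 100 nM thapsigargin for 4 h, then extracellular luciferase luminescence.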

[9] = qHTS to identify inhibitors of the type 1 interferon - major histocompatibility complex class I in skeletal muscle: primary screen against the NCATS Mechanism Interrogation Plate v5.0 (MIPE) Libary (AID 1347411); also: nearly all actives have a fitted effect of over 65% in size
Outline: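 Luminescence from CRISPR HiBit-tagged endogenous HLA-B in human myoblasts reported MHC class I level after 24 h of IFN-beta (4 ng/ml) plus compound. Compounds ran as 11-point 1:3 series, top 46 uM final.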

[10] = A High-Content qHTS Against Drug Library for the Identification of Small Molecules that Inhibit DYT1 Early Onset Primary Dystonia-Associated Cell Pathology (AID 1645839; calls by dose curve; also: series mostly up to about 46 µM)
Outline: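 Cells were seeded and left for 24 h, then dosed with compound alongside tetracycline induction of mutant EGFP-TorsinA. They were incubated for 48 h, fixed in 4% paraformaldehyde, permeabilized and imaged for mislocalization (%pathology) and cell count.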

[11] = biological target: Cytochrome P450 2D6 (Homo sapiens) (UniProt P10635); test: Cytochrome P450 family 2 subfamily D member 6 (CYP2D6) small molecule antagonists: luciferase biochemical (cell-free) qHTS assay (AID 1645840; active = well fitted curve in the direction sought with a large enough effect in the repeat runs; an effect the other way counts as inactive or inconclusive; also: nearly all actives have a fitted effect of over 55% in size; also: potency is read from the fitted curve at half-maximal effect)
Outline: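 P450-Glo CYP2D6 system: proluciferin substrate converted by enzyme to luciferin, read by luminescence proportional to activity. Enzyme-substrate mix with compound 10 min at room temperature, then NADPH regeneration 1 h before detection reagent.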

[12] = biological target: Papain (Carica papaya) (UniProt P00784); test: Primary qHTS assay for inhibitors of the protease papain (AID 1645873);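 also: papain turnover of Z-FR-AMC read as the AMC fluorescence gain over 10 min; series mostly up to about 50 µM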
[13] = Primary qHTS for inhibitors of nuclear receptor binding SET domain protein 2 (NSD2) in an RCH-ACV wild type WT cells (2C) (AID 1645877); also: nearly all actives have a fitted effect of over 70% in size; also: potency is read from the fitted curve at half-maximal effect
[14] = Counterscreen qHTS for small molecule stabilizers of the endoplasmic reticulum resident proteome: GLuc-NoTag assay (AID 1508627); also: potency is read from the fitted curve at half-maximal effect
Outline: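 Counterscreen line: SH-SY5Y-GLuc-NoTag. Seed, 5 h; compound, 19 h; thapsigargin 100 nM, 4 h; 37C/5% CO2. Readout: secreted GLuc luminescence, coelenterazine 0.07x final, no lysis.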

[15] = biological target: Cytochrome P450 2C9 (Homo sapiens) (UniProt P11712); test: Cytochrome P450 family 2 subfamily C member 9 (CYP2C9) small molecule antagonists: luciferase biochemical (cell-free) qHTS assay (AID 1645842; active = well fitted curve in the direction sought with a large enough effect in the repeat runs; an effect the other way counts as inactive or inconclusive; also: nearly all actives have a fitted effect of over 55% in size; also: potency is read from the fitted curve at half-maximal effect)
Outline: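 P450-Glo CYP2C9 system: proluciferin substrate with enzyme in mix containing 0.4% BSA, 10 min at room temperature, then NADPH regeneration solution added and incubated 1 h at 37C. Detection reagent stopped reaction; luminescence read after 20 min as RLU.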

[16] = Primary qHTS for inhibitors of nuclear receptor binding SET domain protein 2 (NSD2) in an isogenic RCH-ACV NSD2 p.E1099K mutant (9B) (AID 1645876); also: nearly all actives have a fitted effect of over 70% in size; also: potency is read from the fitted curve at half-maximal effect
[17] = biological target: Cytochrome P450 3A4 (Homo sapiens) (UniProt P08684); test: Cytochrome P450 family 3 subfamily A member 4 (CYP3A4) small molecule antagonists: luciferase qHTS assay (AID 1645841; active = well fitted curve in the direction sought with a large enough effect in the repeat runs; an effect the other way counts as inactive or inconclusive; also: nearly all actives have a fitted effect of over 45% in size)
Outline: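 P450-Glo CYP3A4 enzyme with proluciferin substrate preincubated 10 min with compound at room temperature, then NADPH regeneration 1 h. Luciferin detection reagent added for 20 min; luminescence recorded. Ketoconazole positive control.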

[18] = biological target: N-terminal Xaa-Pro-Lys N-methyltransferase 1 (Homo sapiens) (UniProt Q9BV86); test: Confirmatory qHTS for Inhibitors of N-terminal methyltransferase 1 (NTMT1): MTaseGlo Assay (AID 1645874); conditions: NTMT1 enzyme, MTase-Glo SAH luminescence; also: potency is read from the fitted curve at half-maximal effect; nearly all actives have a fitted effect of over 65% in size
Outline: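 SPKRIA peptide at 1 uM was methylated by 125 nM NTMT1 using 100 uM SAM over 30 min at room temperature, following a 15 min compound preincubation. Product SAH was detected luminescently.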

[19] = Confirmatory qHTS for small molecule stabilizers of the endoplasmic reticulum resident proteome: Secreted ER Calcium Modulated Protein (SERCaMP) assay (AID 1508628); also: nearly all actives have a fitted effect of over 40% in size; also: potency is read from the fitted curve at half-maximal effect
Outline: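 Reporter secretion upon ER calcium depletion (100 nM thapsigargin, 4 h, 37C) is measured as medium luminescence with coelenterazine, after 16 h compound pretreatment of SH-SY5Y-GLuc-SERCaMP cells; primary at three concentrations up to 38.3 uM, follow-up at 11 (up to 76.6 uM).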

Sequence of Cytochrome P450 2D6 (Homo sapiens) (P10635 whole entry, looked up): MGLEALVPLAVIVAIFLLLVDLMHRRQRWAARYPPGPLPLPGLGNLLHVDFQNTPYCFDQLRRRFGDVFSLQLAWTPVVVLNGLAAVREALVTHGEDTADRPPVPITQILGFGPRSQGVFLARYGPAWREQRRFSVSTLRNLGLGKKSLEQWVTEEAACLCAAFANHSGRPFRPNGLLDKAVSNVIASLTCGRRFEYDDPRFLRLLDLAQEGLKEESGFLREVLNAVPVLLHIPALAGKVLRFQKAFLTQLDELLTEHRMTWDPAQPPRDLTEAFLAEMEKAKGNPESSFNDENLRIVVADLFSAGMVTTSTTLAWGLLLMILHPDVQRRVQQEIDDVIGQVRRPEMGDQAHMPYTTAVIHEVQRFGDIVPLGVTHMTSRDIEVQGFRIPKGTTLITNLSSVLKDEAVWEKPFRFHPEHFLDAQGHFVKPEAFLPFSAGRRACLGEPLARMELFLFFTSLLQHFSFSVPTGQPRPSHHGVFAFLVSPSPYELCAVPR
Sequence of Protein phosphatase 1D (Homo sapiens) (O15297 whole entry, looked up): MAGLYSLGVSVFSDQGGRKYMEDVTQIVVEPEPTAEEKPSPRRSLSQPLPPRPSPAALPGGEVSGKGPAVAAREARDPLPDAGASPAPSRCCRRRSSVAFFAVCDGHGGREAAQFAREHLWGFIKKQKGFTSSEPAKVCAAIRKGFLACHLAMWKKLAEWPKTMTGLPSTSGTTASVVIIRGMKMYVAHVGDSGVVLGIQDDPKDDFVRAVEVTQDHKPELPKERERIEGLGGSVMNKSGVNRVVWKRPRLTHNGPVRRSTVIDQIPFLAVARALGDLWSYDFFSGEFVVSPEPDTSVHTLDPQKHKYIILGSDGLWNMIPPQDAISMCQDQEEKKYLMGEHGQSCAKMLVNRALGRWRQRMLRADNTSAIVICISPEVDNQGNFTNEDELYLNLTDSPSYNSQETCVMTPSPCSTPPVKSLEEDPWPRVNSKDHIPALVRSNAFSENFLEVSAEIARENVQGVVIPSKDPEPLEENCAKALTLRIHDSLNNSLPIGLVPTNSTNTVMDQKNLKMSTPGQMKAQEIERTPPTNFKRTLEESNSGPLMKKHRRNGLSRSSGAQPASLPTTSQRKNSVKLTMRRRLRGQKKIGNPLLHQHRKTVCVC
Sequence of Cytochrome P450 2C9 (Homo sapiens) (P11712 whole entry, looked up): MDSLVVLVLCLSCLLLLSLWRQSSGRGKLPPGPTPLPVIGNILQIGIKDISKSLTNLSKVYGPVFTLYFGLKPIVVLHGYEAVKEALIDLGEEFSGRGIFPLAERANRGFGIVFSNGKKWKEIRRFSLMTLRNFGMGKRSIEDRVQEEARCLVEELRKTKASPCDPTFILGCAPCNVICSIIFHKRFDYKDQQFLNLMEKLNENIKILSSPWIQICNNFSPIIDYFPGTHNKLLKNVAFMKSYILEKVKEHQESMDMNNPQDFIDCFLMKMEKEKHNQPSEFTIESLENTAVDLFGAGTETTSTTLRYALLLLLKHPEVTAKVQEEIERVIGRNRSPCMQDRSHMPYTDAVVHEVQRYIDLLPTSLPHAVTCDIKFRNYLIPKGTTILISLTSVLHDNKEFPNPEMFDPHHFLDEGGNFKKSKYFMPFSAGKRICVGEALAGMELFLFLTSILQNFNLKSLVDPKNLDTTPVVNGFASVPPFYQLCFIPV
Sequence of Single-stranded DNA cytosine deaminase (Homo sapiens) (Q9GZX7 whole entry, looked up): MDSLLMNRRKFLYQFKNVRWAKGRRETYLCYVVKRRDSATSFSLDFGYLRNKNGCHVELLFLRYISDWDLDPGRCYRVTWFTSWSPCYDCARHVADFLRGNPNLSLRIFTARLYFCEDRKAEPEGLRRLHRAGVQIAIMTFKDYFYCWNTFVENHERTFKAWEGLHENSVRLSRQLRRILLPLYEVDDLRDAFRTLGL
Sequence of Papain (Carica papaya) (P00784 whole entry, looked up, the tested form may be a part): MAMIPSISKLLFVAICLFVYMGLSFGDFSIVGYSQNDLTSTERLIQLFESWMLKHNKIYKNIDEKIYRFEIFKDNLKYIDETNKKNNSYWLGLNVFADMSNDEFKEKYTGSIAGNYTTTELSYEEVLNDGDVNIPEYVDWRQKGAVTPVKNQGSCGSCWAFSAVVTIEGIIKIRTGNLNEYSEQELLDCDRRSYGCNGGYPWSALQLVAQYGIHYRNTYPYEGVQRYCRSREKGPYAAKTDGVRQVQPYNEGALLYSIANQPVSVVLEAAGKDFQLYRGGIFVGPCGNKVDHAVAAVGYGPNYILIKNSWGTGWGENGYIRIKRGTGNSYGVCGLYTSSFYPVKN
Sequence of Calcium and integrin-binding protein 1 (Homo sapiens) (Q99828 whole entry, looked up): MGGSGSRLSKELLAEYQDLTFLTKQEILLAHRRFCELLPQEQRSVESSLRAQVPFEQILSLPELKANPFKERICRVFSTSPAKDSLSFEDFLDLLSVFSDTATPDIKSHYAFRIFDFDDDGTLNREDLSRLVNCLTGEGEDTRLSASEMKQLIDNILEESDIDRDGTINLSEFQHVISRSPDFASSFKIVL
Sequence of N-terminal Xaa-Pro-Lys N-methyltransferase 1 (Homo sapiens) (Q9BV86 whole entry, looked up): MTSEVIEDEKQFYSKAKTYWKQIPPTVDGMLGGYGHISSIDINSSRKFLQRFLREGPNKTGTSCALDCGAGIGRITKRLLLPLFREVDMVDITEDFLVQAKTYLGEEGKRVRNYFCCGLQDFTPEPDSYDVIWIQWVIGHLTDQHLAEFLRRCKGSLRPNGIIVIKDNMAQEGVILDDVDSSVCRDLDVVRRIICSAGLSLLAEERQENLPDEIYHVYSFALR
Sequence of Cytochrome P450 3A4 (Homo sapiens) (P08684 whole entry, looked up): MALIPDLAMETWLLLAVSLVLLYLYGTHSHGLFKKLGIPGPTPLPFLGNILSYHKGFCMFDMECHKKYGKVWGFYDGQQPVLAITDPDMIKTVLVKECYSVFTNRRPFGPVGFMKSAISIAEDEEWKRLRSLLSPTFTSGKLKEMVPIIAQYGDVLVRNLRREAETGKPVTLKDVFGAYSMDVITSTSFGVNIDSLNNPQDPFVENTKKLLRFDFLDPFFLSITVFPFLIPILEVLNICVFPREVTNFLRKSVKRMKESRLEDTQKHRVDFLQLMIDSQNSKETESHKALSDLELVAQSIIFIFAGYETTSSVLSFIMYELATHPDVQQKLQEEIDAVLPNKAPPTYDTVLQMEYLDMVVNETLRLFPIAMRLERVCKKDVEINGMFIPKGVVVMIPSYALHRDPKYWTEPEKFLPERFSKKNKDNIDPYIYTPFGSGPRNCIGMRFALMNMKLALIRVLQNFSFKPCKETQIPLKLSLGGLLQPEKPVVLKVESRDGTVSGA

| Structure (SMILES) | outcome [1] | outcome [2] | Potency [3] | Potency [4] | outcome [5] | outcome [6] | outcome [7] | Potency [8] | Potency [9] | Potency [10] | Potency [11] | Potency [12] | Potency [13] | Potency [14] | Potency [15] | Potency [16] | outcome [17] | Potency [18] | Potency [19] |
| --- | --- | --- | --- | --- | --- | --- | --- | --- | --- | --- | --- | --- | --- | --- | --- | --- | --- | --- | --- |
| OCc1cc(C(O)CNCCCCCCOCCCCc2ccccc2)ccc1O (stereo not drawn) | inactive | inactive | inactive | inactive | inactive | inactive | inactive | inactive |  |  |  |  |  |  |  |  |  |  |  |
| NC(=O)c1ncn([C@@H]2O[C@H](CO)[C@@H](O)[C@H]2O)n1 | inactive | inactive | inactive | inactive | inactive | inactive | inactive | inactive | inactive | inactive | inactive | inactive | 14.8 µM (active) |  |  |  |  |  |  |
| CC(C)c1c(C(=O)Nc2ccccc2)c(-c2ccccc2)c(-c2ccc(F)cc2)n1CC[C@@H](O)C[C@@H](O)CC(=O)O | inactive | inactive |  |  | inactive | inactive | inactive |  | inactive | inactive |  | inactive |  |  |  |  |  |  |  |
| C[C@]12CC[C@@H]3c4ccc(O)cc4CC[C@H]3[C@@H]1CCC2=O | inactive | inactive | inactive | inactive | inactive | inactive | inactive | inactive |  | inactive |  | inactive |  |  |  |  |  |  |  |
| CSc1ccc2c(c1)N(CCC1CCCCN1C)c1ccccc1S2 (stereo not drawn) | inactive | inactive | inactive | inactive | inactive | inactive | inactive |  |  |  |  | inactive | 3.76 µM (active) | 50.1 µM (active) | inactive | 5.96 µM (active) |  |  |  |
| CN(N=O)C(=O)N[C@@H]1[C@@H](O)[C@H](O)[C@@H](CO)O[C@@H]1O | inactive | inactive |  |  | inactive |  | inactive | inactive | inactive | inactive | inactive |  | inactive |  | inactive | inactive | inactive |  |  |
| CCCCN(CCCC)CC(O)c1cc(Cl)cc2c1-c1ccc(Cl)cc1/C2=C/c1ccc(Cl)cc1 (stereo not drawn) | inactive | inactive |  |  | inactive | inactive | inactive |  | inactive |  | 0.347 µM (active) | inactive | 13.3 µM (active) |  | 21.9 µM (active) | 15 µM (active) |  |  |  |
| COc1ccc2[nH]c(S(=O)Cc3ncc(C)c(OC)c3C)nc2n1 (stereo not drawn) | inactive | inactive |  |  | inactive |  |  | inactive | inactive | inactive | inactive |  | inactive |  | 10.7 µM (active) | inactive |  | 35.5 µM (active) |  |
| CCCn1cnc2c1c(=O)n(CCCCC(C)=O)c(=O)n2C | inactive | inactive | inactive | inactive | inactive | inactive | inactive | inactive |  | inactive | inactive | inactive | inactive |  | inactive | inactive |  |  |  |
| NC(=O)c1ncn([C@@H]2O[C@H](CO)[C@@H](O)[C@H]2O)c1N | inactive | inactive |  |  | inactive |  | inactive |  | inactive | inactive | inactive |  | inactive |  | inactive | inactive |  |  |  |
| CNCCCC1c2ccccc2C=Cc2ccccc21 | inactive | inactive | inactive | inactive | inactive | inactive | inactive |  |  |  | 3.09 µM (active) | inactive |  |  | inactive |  |  |  | inactive |
| CN(C)CCCN1c2ccccc2Sc2ccc(Cl)cc21 | inactive | inactive | inactive | inactive | inactive | inactive | inactive | inactive |  |  |  | inactive | 13.3 µM (active) |  |  | 15 µM (active) |  |  |  |
| CNC(=O)Oc1ccc2c(c1)[C@]1(C)CCN(C)[C@@H]1N2C | inactive | inactive | inactive | inactive | inactive | inactive | inactive | inactive |  | inactive | 0.977 µM (active) | inactive | inactive |  | inactive | inactive |  |  |  |
| CC(C(O)c1ccc(O)cc1)N1CCC(Cc2ccccc2)CC1 (stereo not drawn) | inactive | inactive | inactive | inactive | inactive | inactive | inactive | inactive |  | inactive |  | inactive |  | inactive | inactive |  |  |  |  |
| CC(C)C(=O)c1c(C(C)C)nn2ccccc12 | inactive | inactive | inactive | inactive | inactive | inactive | inactive | inactive |  | inactive | inactive | inactive | inactive |  | inactive | inactive |  |  |  |
| Nc1cc(=O)[nH]c(N)n1 | inactive | inactive | inactive | inactive | inactive | inactive | inactive | inactive |  | inactive | inactive | inactive | inactive |  | inactive | inactive |  |  |  |
| CC1=C(/C=C/C(C)=C/C=C/C(C)=C/C(=O)O)C(C)(C)CCC1 | inactive | inactive | inactive | inactive | inactive | inactive | inactive | inactive | inactive |  | inactive | inactive |  |  |  | 21.1 µM (active) |  |  |  |
| CN1CCN(C2Cc3ccccc3Sc3ccc(Cl)cc32)CC1 (stereo not drawn) | inactive | inactive | inactive | inactive | inactive | inactive | inactive |  |  |  | 0.121 µM (active) | inactive |  |  | 8.49 µM (active) |  |  |  | 17.8 µM (active) |
